According to the supplement of paper PMC12669032:

Experiments:
Experiment in all cases: growth AUC relative to DMSO control (median of replicates) (fraction); higher = more growth (less inhibition), active = hit call of the paper
Conditions in all cases: 20 µM; 24 h;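 active = AUC reduced over 20% with Padj below 0.05 in at least 2 of 3 replicates; inactive = otherwise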
[1] = tested on: Coprococcus comes
Outline: (§1)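 Three biological replicates, each grown on a separate day, were combined as a median for every value. In each, a gut bacterial monoculture in mGAM started at OD600 0.05 and grew anaerobically at 37 °C with 20 µM compound (1% DMSO), with OD600 read hourly over 24 h. Area under the growth curve was normalised against the plate median of solvent-only wells, or against row and column medians on the industrial chemical plate, after the minimum OD was set to 0.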

[2] = tested on: Escherichia coli ED1a
Outline: as §1

[3] = tested on: Escherichia coli IAI1
Outline: as §1

[4] = tested on: Eubacterium rectale
Outline: as §1

[5] = tested on: Fusobacterium nucleatum subsp. animalis
Outline: as §1

[6] = tested on: Lactobacillus gasseri
Outline: as §1

[7] = tested on: Lactobacillus paracasei
Outline: as §1

[8] = tested on: Odoribacter splanchnicus
Outline: as §1

[9] = tested on: Parabacteroides distasonis
Outline: as §1

[10] = tested on: Parabacteroides merdae
Outline: as §1

[11] = tested on: Roseburia intestinalis
Outline: as §1

[12] = tested on: Streptococcus salivarius
Outline: as §1

Measured: growth AUC

O=c1[nH]c(Cl)c(Cl)cc1Cl
inactive: [1] 0.998 | [2] 0.952 | [3] 0.983 | [4] 0.991 | [5] 1.04 | [6] 0.928 | [7] 0.984 | [8] 0.942 | [9] 0.921 | [10] 1.01 | [11] 0.993 | [12] 0.998

C#CCN1C(=O)COc2cc(F)c(N3C(=O)C4=C(CCCC4)C3=O)cc21
inactive: [1] 1.01 | [2] 0.98 | [3] 0.984 | [4] 1.09 | [5] 0.944 | [6] 0.883 | [7] 0.934 | [8] 0.948 | [9] 0.855 | [10] 0.958 | [11] 0.965 | [12] 0.974

COP(=S)(OC)Oc1ccc([N+](=O)[O-])c(Cl)c1
inactive: [1] 0.95 | [2] 0.97 | [3] 0.984 | [4] 1.18 | [5] 0.975 | [6] 0.893 | [7] 0.974 | [8] 0.876 | [9] 0.921 | [10] 0.932 | [11] 0.926 | [12] 1.05

Cc1cc(Cl)ccc1O[C@H](C)C(=O)O
inactive: [1] 1.01 | [2] 1 | [3] 0.98 | [4] 1.06 | [5] 1.08 | [6] 0.873 | [7] 0.979 | [8] 1.1 | [9] 0.961 | [10] 0.956 | [11] 0.898 | [12] 0.988

ClCC(Br)CBr (centres undefined)
inactive: [1] 1 | [2] 0.985 | [3] 0.996 | [4] 0.994 | [5] 0.995 | [6] 0.916 | [7] 0.995 | [8] 1.02 | [9] 1 | [10] 0.996 | [11] 1 | [12] 0.973

O=c1oc2ccccc2c(O)c1C1CCCc2ccccc21 (centres undefined)
inactive: [1] 0.966 | [2] 1.04 | [3] 1.04 | [4] 1.08 | [5] 1.05 | [6] 1 | [7] 0.894 | [8] 0.959 | [9] 0.805 | [10] 0.994 | [11] 1 | [12] 1.01

Clc1ccc(Cl)c(Cl)c1
inactive: [1] 0.919 | [2] 0.996 | [3] 0.974 | [4] 1.1 | [5] 1.11 | [6] 0.86 | [7] 0.943 | [8] 0.983 | [9] 0.95 | [10] 1.02 | [11] 0.989 | [12] 1.01

O=C1C=C(N(Cc2ccc(Cl)nc2)CC(F)F)CO1
inactive: [1] 1.02 | [2] 0.971 | [3] 0.994 | [4] 0.959 | [5] 1.05 | [6] 1 | [7] 0.869 | [8] 1.01 | [9] 0.999 | [10] 1.01 | [11] 1.02 | [12] 0.979

COP(=S)(OC)Oc1ccc(Sc2ccc(OP(=S)(OC)OC)cc2)cc1
inactive: [1] 1.03 | [2] 1.05 | [3] 1.01 | [4] 1.01 | [5] 1.09 | [6] 1.03 | [7] 0.973 | [8] 1.13 | [9] 1.01 | [10] 1.05 | [11] 1.03 | [12] 1.01

CCOP(=S)(OCC)Oc1cnccn1
inactive: [1] 0.984 | [2] 0.988 | [3] 0.963 | [4] 0.813 | [5] 1.01 | [6] 0.993 | [7] 1.01 | [8] 1.04 | [9] 1 | [10] 1.01 | [11] 0.976 | [12] 1

CCOP(=S)(OCC)Oc1cc(Cl)c(Br)cc1Cl
inactive: [1] 0.976 | [2] 1.02 | [3] 0.992 | [4] 1.05 | [5] 1.08 | [6] 0.868 | [7] 1 | [8] 0.968 | [9] 0.891 | [10] 0.962 | [11] 0.948 | [12] 0.958

CCOc1ccc(C(C)(C)COCc2cccc(Oc3ccccc3)c2)cc1
inactive: [1] 1 | [2] 0.991 | [3] 0.982 | [4] 1.06 | [5] 0.972 | [6] 0.918 | [7] 1.04 | [8] 1.07 | [9] 0.987 | [10] 0.992 | [11] 0.975 | [12] 0.983
